From PubChem BioAssay AID845 (Columbia University Molecular Screening Center, 2007)
In all, about 94,000 compounds went through this assay and about 390 (0.41%) were called active. Many of the other results were omitted from the sample, so actives are more common in it than they were. Unmarked numbers belong to inactive results.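 The calls were made as follows: active = cell count reduction more than 3 SD above the screen-wide mean (cut at about 70% in these data); inactive = the rest.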

Test: HUVEC cell count loss after compound exposure – imaging, Hoechst nuclear count, IL-1B stimulus, cytotoxicity control for IL-1B NFkB translocation project, primary screen (AID 845);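 also: normalized per plate to untreated control cells as the no-loss baseline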
Conditions: IL-1B stimulated, at 2 µM, stronger effect = higher value

Row | SMILES | cell count reduction
1 | CCOC(=O)C1(S(=O)(=O)c2ccc(Cl)cc2)CCN(Cc2ccccc2)CC1 | -78.7%
2 | CCCNC(=O)N1CCN(C(=O)NCCC)CC1 | 4.6%
3 | O=c1[nH][nH]c(C(F)(F)F)c1C=NCc1ccccc1Cl | 86.3% (active)
4 | O=C(CN1CCCCCC1)N1c2ccccc2Sc2ccc(C(F)(F)F)cc21 | -33.3%
5 | Cc1c(Br)c([N+](=O)[O-])nn1C(C)C(=O)Nc1nccs1 (centres undefined) | 4.9%
6 | CCCC(=O)C1=C(N(C)c2ccccc2)CC(C)(C)C(C(=O)OC)C1=O (centres undefined) | 87.1% (active)
7 | CCc1ccc(CNC(=O)CCc2nc(-c3cccs3)no2)cc1 | 5.9%
8 | O=[N+]([O-])c1ccccc1/C=N/n1c(COc2ccccc2)n[nH]c1=S | -18.2%
9 | CCOc1ccccc1C1NC(=O)NC(C)=C1C(=O)OCc1ccco1 (centres undefined) | 4.9%
10 | CCCOC(=O)Nc1sc2c(c1C(=O)OCC)CCC2 | 11.4%
11 | O=C(NC(C(=O)NCCN1CCOCC1)C12CC3CC(CC(C3)C1)C2)C1CCCCC1 (centres undefined) | 0%
12 | CC/C(O)=N\S(=O)(=O)c1ccc(N=NN(C)C)cc1 | -5.3%
13 | COc1ccc(-c2cc(C(=O)NCc3ccco3)no2)cc1OC | 3%
14 | Cc1ccc(-n2cc3ccc([N+](=O)[O-])cc3n2)cc1 | -52.5%
15 | Cc1ccc(OCCCC(=O)Nc2ccc(N3CCOCC3)cc2)cc1 | 10.3%
16 | COCC(C)NC(=O)c1ccc(-n2nc(C(F)(F)F)cc2-c2cccs2)cc1 (centres undefined) | -9.2%
17 | Cc1ccc(NC(=S)NC(=O)c2ccc(-c3ccccc3)cc2)cc1 | -7.3%

Row | SMILES | cell count reduction
18 | O=C(NC1=NCCS1)[C@H](Cc1ccccc1)N1C(=O)c2ccccc2C1=O | -5.1%
19 | CNC(=O)c1c(NC(NC(=O)c2ccco2)C(=O)c2ccc(Cl)cc2)sc2c1CCCC2 (centres undefined) | 9.9%
20 | CC(=O)c1cnn(-c2cc(Oc3ccc(F)cc3)ncn2)c1C | -1.7%
21 | CCn1nnnc1SCC(=O)c1ccc(C)cc1C | -33.9%
22 | CC(C)CNS(=O)(=O)c1ccc(OCC(=O)Nc2ccc3c(c2)OCO3)c(Cl)c1 | -38.8%
23 | O=C(/C=C/Nc1ccccc1OC(F)(F)F)C(F)(F)F | -22.1%
24 | c1cnc(Nc2nc(-c3ccc4ccccc4c3)cs2)nc1 | 22.7%
25 | CC1CCCCN1S(=O)(=O)c1ccc(C(=O)Nc2nnc(-c3cccs3)o2)cc1 (centres undefined) | -4.4%
26 | O=C(NCc1ccc(Cl)cc1)c1cc(=O)nc2sc(-c3ccccc3)nn12 | -3.6%
27 | CC(Oc1ccc(Cl)cc1)c1ccnn1S(C)(=O)=O (centres undefined) | 7.5%
28 | CC12CCC(C(=O)N3CCN(c4ncccn4)CC3)(c3nc4ccccc4nc31)C2(C)C (centres undefined) | 82.1% (active)
29 | O=C(Cc1ccc(S(=O)(=O)N2CCCC2)s1)NC1CCCCCC1 | -2.6%
30 | Cc1cc(OC(=O)c2c(Cl)cccc2Cl)nc(C)n1 | 31.7%
31 | CCCOC(=O)C1=C(C)NC2=C(C(=O)C(C(=O)OC)C(C)C2)C1c1ccc(N(C)C)cc1 (centres undefined) | -20.9%
32 | Cc1nc(SCC(=O)c2ccccc2)c([N+](=O)[O-])[nH]1 | -10.8%
33 | CCOc1cc(NC(=O)c2cnccn2)c(OCC)cc1NC(=O)c1ccc(C)cc1 | -42.4%
34 | O=C(Nc1nnc(SCc2ccccc2)s1)c1ccco1 | -6.4%
